Measured values taken from article PMC6919601, “Identification of Plasmodium dipeptidyl aminopeptidase allosteric inhibitors by high throughput screening” (PLoS ONE, 2019).
The whole screen tested about 110,000 compounds, of which about 230 (0.21%) showed an effect of 50% or more. For the sample, strong results were picked, then their nearest neighbours and some compounds at random.

Each compound was assayed against DPAP1 (Plasmodium falciparum, UniProt Q8IIJ9) (assay: primary screen, percent inhibition; read by cleavage of a fluorogenic dipeptide substrate; higher = more effect of the substance).
DPAP1, sequence (Q8IIJ9 whole entry, looked up): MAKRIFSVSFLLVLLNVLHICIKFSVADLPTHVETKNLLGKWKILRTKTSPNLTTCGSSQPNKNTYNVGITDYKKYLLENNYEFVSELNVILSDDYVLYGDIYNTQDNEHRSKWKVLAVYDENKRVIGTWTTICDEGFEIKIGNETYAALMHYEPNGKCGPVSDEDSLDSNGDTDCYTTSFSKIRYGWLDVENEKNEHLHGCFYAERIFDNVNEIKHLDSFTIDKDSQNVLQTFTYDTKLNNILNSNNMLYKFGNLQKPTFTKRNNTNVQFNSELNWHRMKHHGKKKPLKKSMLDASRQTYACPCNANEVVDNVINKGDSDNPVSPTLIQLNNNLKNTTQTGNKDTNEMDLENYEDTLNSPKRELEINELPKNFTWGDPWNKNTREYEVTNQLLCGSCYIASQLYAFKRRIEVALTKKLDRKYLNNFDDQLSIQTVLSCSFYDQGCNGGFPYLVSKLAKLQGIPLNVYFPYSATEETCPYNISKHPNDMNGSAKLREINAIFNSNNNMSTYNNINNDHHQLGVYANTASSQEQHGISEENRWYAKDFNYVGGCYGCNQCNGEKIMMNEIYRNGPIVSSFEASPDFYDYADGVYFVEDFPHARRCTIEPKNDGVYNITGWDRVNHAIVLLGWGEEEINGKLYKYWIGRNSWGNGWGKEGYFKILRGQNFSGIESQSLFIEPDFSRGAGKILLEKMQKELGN
Design: species or system P. falciparum D10 trophozoite lysates; single well
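Further: 30 min substrate incubation versus DMSO and 10 µM JCP410 controls.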

Row | SMILES | % Inhibition @ 10 uM [%]
1 | COc1ccc(C(=O)N2CCC(N3CCCCCC3)CC2)cc1 | 1.91
2 | CN(C)CC1CSCCC1(O)c1cccc(O)c1 (stereo not shown) | -15.4
3 | COc1ccc2c(CNCc3ccccc3C)c(C(=O)O)n(Cc3ccc(F)cc3)c2c1 | -4.16
4 | COc1ccccc1NC(=O)c1cnc(Nc2nc3ccccc3o2)nc1C | -4.12
5 | CCOc1ccc(N2CC(C(=O)Nc3ccc(Br)cc3C)CC2=O)cc1 (stereo not shown) | 4.05
6 | O=[N+]([O-])c1ccc(S(=O)(=O)n2cnc3ccccc32)cc1 | 2.81
7 | Cc1ccc2[nH]c(SCC(=O)Nc3ccc(Cl)cc3)nc2c1 | 5.24
8 | CCOc1ccc(CCNC(=O)c2noc3c2COc2ccccc2-3)cc1OCC | 80.8
9 | CN1CSC2=C(C#N)C(c3ccccc3)CC(=O)N2C1 (stereo not shown) | 32.9
10 | COc1ccc(Br)cc1C1C(C#N)=C(N)Oc2[nH]nc(-c3ccc4c(c3)OCO4)c21 (stereo not shown) | 3.99
11 | CCn1c(S)nc2c(=O)oc3ccccc3c21 | 14
12 | Cn1c(=O)c2c(nc(CN3CCc4ccccc4C3)n2Cc2ccccc2)n(C)c1=O | -0.499
13 | CC(C)c1ccc(S(=O)(=O)Nc2ccc3oc(=O)sc3c2)cc1 | 1.13
14 | Cc1ccc2oc(=O)c3cc(C(=O)N4CCC(C)CC4)sc3c2c1 | 0.809
15 | COc1ccc(-n2cc(-c3ccc(C)cc3)nc2SCC(=O)NCC2CCCO2)cc1 (stereo not shown) | 4.33
16 | COc1ccc2cc3cc(C(=O)N4CCN(Cc5ccccc5)CC4)sc3nc2c1 | 4.61
17 | CCOc1ccc(C2CC(=O)N3CN(Cc4ccco4)CSC3=C2C#N)cc1 (stereo not shown) | 43.4
18 | Cc1nc2c(=O)oc3ccccc3c2n1C | 4.35
19 | COc1ccc2cc3cc(C(=O)NCCN4CCc5ccccc5C4)sc3nc2c1 | 4.61
20 | CCC(C(=O)NCc1ccc(OC(C)C)cc1)n1nc(C)c2sc3ccccc3c2c1=O (stereo not shown) | 2.8
21 | CCOc1c(/C=C2/S/C(=N\c3ccccc3)N(C)C2=O)cccc1OC | 1.57
22 | O=c1[nH]c(=S)[nH]c2sc3c(c12)CCN(Cc1ccccc1)C3 | 1.4

Row | SMILES | % Inhibition @ 10 uM [%]
23 | COc1cc(/C=C2/NC(=O)N(Cc3ccccc3F)C2=O)cc(Br)c1O | 63
24 | Cc1ccc(S(=O)(=O)c2cc3c(=O)n4ccccc4nc3n(C)c2=N)cc1 | 57.9
25 | Cc1ccc(C)n1-c1nnc(N2CCC(C(=O)NCCc3ccc(Cl)cc3)CC2)s1 | -4.04
26 | O=C(Nc1cccc(Cl)c1)N1CCC(Cc2ccccc2)CC1 | 0.727
27 | N#CC1=C2SCN(CCc3ccccc3)CN2C(=O)CC1c1cccs1 (stereo not shown) | 42.6
28 | CCn1c(=S)[nH]c2sc3c(c2c1=O)CCC3 | 64.7
29 | CC(C)C(NS(=O)(=O)c1cccs1)C(=O)NCc1ccccc1Cl (stereo not shown) | -4.07
30 | c1ccc2c(c1)ncn2Cc1nnc2sc(-c3ccc4c(c3)OCCO4)nn12 | 45
31 | c1ccc(CC2CCN(c3ncnc4sc5c(c34)CCCC5)CC2)cc1 | 2.92
32 | CCOc1ccc(S(=O)(=O)N2CCSC2c2ccc(OC)c(OC)c2)cc1 (stereo not shown) | 25.4
33 | CC1=CC2=NC(=O)/C(=C\c3ccc(-c4ccccc4Cl)o3)C(=N)N2O1 | -1.65
34 | COc1ccc(CN2CSC3=C(C#N)C(c4cccs4)CC(=O)N3C2)cc1 (stereo not shown) | 50.8
35 | CCCCSc1nc(-c2cccs2)cc(C(F)(F)F)c1C#N | 60.7
36 | Clc1ccc(-c2nn3c(C4COc5ccccc5O4)nnc3s2)cc1 (stereo not shown) | 53.7
37 | COc1cc(CN(C(=S)NCC(=O)NC2CCCC2)C2CCCC2)cc(OC)c1OC | 1.27
38 | Cc1ccc(COc2ncnc3[nH]cnc23)c(C)c1 | -3.09
39 | CCNC(=O)/C(C#N)=C/c1c(Oc2cc(C)ccc2C(C)C)nc2ccccn2c1=O | 75.9
40 | COc1cccc(CN2CCN(Cc3cccc(C)c3)CC2)c1OC | -4.16
41 | Cc1ccc(C2C(C#N)=C(N)SC(N)=C2C#N)o1 | 47.9
42 | COc1cc2c(cc1OC)C(C(=O)N1CCC(C)CC1)C(c1cccnc1)N(C)C2=O (stereo not shown) | 1.83
43 | N#CC1=C2SCN(C3CCCCC3)CN2C(=O)CC1c1cccc2ccccc12 (stereo not shown) | 53.8
44 | N#CC1=C(N)SC(N)=C(C#N)C1c1ccccc1 | 70.9

Row | SMILES | % Inhibition @ 10 uM [%]
45 | Cc1c(CNC(=O)c2cc(-c3ccccc3)nc3ccc(Br)cc23)cnn1C | -2.9
46 | Cc1ccc2[nH]c3nc(S)nnc3c2c1 | 12.4
47 | O=C(Nc1ccccc1)N1CCN(c2ccccc2)CC1 | 1.33
48 | CCCCSc1nnc2c(n1)[nH]c1ccccc12 | 2.86
49 | COc1ccccc1-n1cc(-c2ccccc2)nc1S | 58.6
50 | O=C(c1nc2ccccc2s1)c1conc1C(=O)c1cccs1 | 4.03
51 | COc1cc(C2C(C#N)=C(N)OC3=C2C(=O)CCC3)cc(OC)c1OC (stereo not shown) | 0.687
52 | CCc1cccc(C)c1NC(=O)c1cc(OC)cc(OC)c1 | 15.2
53 | CCc1nn(-c2cc(Oc3ccccc3)ncn2)c(N)c1C(N)=O | 0.686
54 | C#CCN1C(=O)C(O)(CC(=O)c2ccc3ccccc3c2)c2ccccc21 (stereo not shown) | -20.7
55 | CCOC(=O)c1c(CC(C)C)csc1NC(=O)c1ccc(C)cc1 | -5.9
56 | COc1ccc(CN2CCN(Cc3cccc(F)c3)CC2)c(OC)c1OC | 5.99
57 | O=C1/C(=C/c2ccc3nccnc3c2)CN(Cc2ccccc2)C/C1=C\c1ccc2nccnc2c1 | 6.89
58 | COc1cc(-c2nnc3sc(/C=C/c4ccco4)nn23)cc(OC)c1OC | 6.01
59 | O=C(O)CN1C(=O)c2cc(Cl)c(Cl)cc2C1=O | 3.67
60 | O=C(c1ccc(Cl)cc1)N1CCN(CCN2C(=O)c3cccc4cccc(c34)C2=O)CC1 | -5.31
61 | CC1(C)Cc2c(c(N3CCOCC3)nc3sc(C(=O)N4CCCCC4)c(N)c23)CO1 | 3.93
62 | Cc1ccc2nc3c(cc(C(=O)NCC4CCCO4)c(=N)n3CCc3ccccc3)c(=O)n2c1 (stereo not shown) | 0.279
63 | O=C1c2cccnc2C(=O)N1Cc1ccc(S(=O)(=O)NCCc2ccc(Cl)cc2)s1 | -3.66
64 | NC(=O)c1ccc(-n2nnnc2SCc2ccc(C(=O)O)cc2)cc1 | 3.05
65 | CC(C)Oc1ccccc1/C=C1\SC(=N)N(c2nccs2)C1=O | 50.1
66 | CC(=O)ON1C(=O)C(c2ccccc2)=C(c2ccccc2)C1=O | 82

Row | SMILES | % Inhibition @ 10 uM [%]
67 | CCc1ccc(C2CC(=O)N3CN(Cc4ccco4)CSC3=C2C#N)cc1 (stereo not shown) | 33.6
68 | COCCNC(=O)CCN1C(=O)c2ccccc2Sc2ncccc21 | -2.97
69 | O=C(c1ccco1)N1CCN(c2nc3ccccc3n3nnnc23)CC1 | 2.76
70 | CCc1nc(N)c(C#N)c(-c2ccc(Br)s2)c1C | -3.13
71 | Cc1ccc(NC(=O)COc2ccc(C)cc2C)cc1 | -8.06
72 | COCCNC(=O)c1noc2c1COc1ccccc1-2 | 60
73 | CC1(C)Cc2c(c(S)sc(=N)c2C#N)CO1 | 8.27
74 | COc1ccc2nc3sc(C(=O)NCCCN4CCc5ccccc5C4)cc3cc2c1 | 64.7
75 | COc1cccc(C(=O)Nc2ccc(C(C)C)cc2)c1 | -1.25
76 | N#Cc1c(C(F)(F)F)cc(-c2ccccc2)nc1S | 73.6
77 | Cc1cc(C)c2c3c1C1C=CCC1CN3C(C(=O)O)C1CC=CC21 (stereo not shown) | 3.65
78 | COCCNC(=O)CSc1[nH]c(-c2cccc(OC)c2)nc1-c1ccccc1 | 0.163
79 | N#Cc1cc2c(N)c(C(=O)c3ccc(Br)cc3)sc2nc1N | 2.7
80 | Cc1cc(C)n(CC(O)Cn2c3ccccc3c3ccccc32)c(=O)n1 (stereo not shown) | 80.2
81 | CCc1c(O)n(-c2ccccc2)c(=S)[nH]c1=O | 0.526
82 | CCCCSCCCNC(=O)C1CCC(CNS(=O)(=O)c2ccc(C)cc2)CC1 (stereo not shown) | 5.47
83 | CCOc1cc(-c2c(C)c(C)nc(N)c2C#N)ccc1O | -1.79
84 | O=c1ncn(-c2ccccc2F)c2ncccc12 | -10.2
85 | N#CC1=C(N)SC(N)=C(C#N)C1c1ccco1 | 51.4
86 | COc1ccc(C2=N/C(=C\C=C\c3ccccc3)C(=O)O2)cc1 | 7.01
87 | COc1ccccc1-c1nn2c(C3COc4ccccc4O3)nnc2s1 (stereo not shown) | 7.5
88 | CC(C)c1nc2ccccc2n1Cc1ccccc1F | 1.12

Row | SMILES | % Inhibition @ 10 uM [%]
89 | Oc1ncnc2sc3c(c12)CCN(Cc1ccccc1)C3 | 6.74
90 | COc1ccccc1CC(=N)NOC(=O)c1ccccc1OC | 5.37
91 | NC(=O)c1sc2nc(N3CCOCC3)c3c(c2c1N)CCCC3 | 50.2
92 | Cc1ccc(C2C(C#N)=C(N)SC(N)=C2C#N)c(C)c1 | 27.4
93 | COCCNC(=O)CCNS(=O)(=O)c1ccc(C)cc1 | -0.256
94 | CCc1nn(-c2cc(Oc3ccc(C)cc3)ncn2)c(N)c1C(N)=O | 60.5
95 | CC(C)C1Nc2c(C(=O)O)cccc2C2C=CCC21 (stereo not shown) | -1.2
96 | COc1ccc(OC)c(C2C3=C(O)CCCC3=NC(C)=C2C(=O)Nc2ccccn2)c1 (stereo not shown) | -8.82
97 | Cc1nc2c(nc(C)n2-c2ccccc2)s1 | 2.92
98 | Cc1ccc(S(=O)(=O)N(CC(=O)NC2CC3CCC2C3)c2ccc(Cl)cc2)cc1 (stereo not shown) | -0.695
99 | O=C(NCc1ccc(F)cc1)c1noc2c1CCc1ccccc1-2 | -9.28
100 | COc1ccc(Br)cc1C1CC(=O)N2CN(C3CCCCC3)CSC2=C1C#N (stereo not shown) | 60.2
101 | CN(Cc1ccccc1)C(=O)c1noc2c1COc1ccccc1-2 | 7.85
102 | COc1ccc2cc3cc(C(=O)NCCN4CCN(Cc5ccccc5)CC4)sc3nc2c1 | 94.4
103 | CCSc1nc(-c2ccc(OC)cc2)cc(C(F)(F)F)c1C#N | -1.4
104 | COc1ccc(C2=NN3C(C2)c2cc(OC)ccc2OC3(C)C)cc1 (stereo not shown) | 43.8
105 | CCn1c2ccc(OC)cc2c2nc3ccccc3nc21 | -3.13
106 | N#Cc1c(-c2ccccc2)cc(C(F)F)nc1S | 76.3
107 | Fc1ccc2c(c1)c1nnc(S)nc1n2CCc1ccccc1 | 10.9
108 | CC1CCN(C(=O)CCN2C(=O)c3ccccc3C2=O)CC1 | 2.06
109 | O=C(NC1CCCCC1)C1CCCN(S(=O)(=O)N2CCCCC2)C1 (stereo not shown) | -4.99
